# Bioassay records from PubChem BioAssay.
# In the library only some 2.6% were active in any assay of this set; here they are far more common.
# uPA generation: qHTS for Inhibitors of Cell Surface uPA Generation; cell surface uPA generation assay, qHTS; Potency, µM (doses to about 38.3 µM), for inactives: at the top dose activity change, negative = inhibition, hits mostly inhibitors; 330,000 compounds, 0.31% hits; AID 540303, 2011; active = well fitted inhibition curve with a large enough effect; inconclusive = small, poorly fitted or top-dose-only effect; inactive = no such curve, though single readings can be large or run the other way; tested in mouse RAW 264.7 cells; note: potency is the fitted concentration of half-maximal effect; % is set by controls: 0 for no effect and ±100 for the full control effect; nearly all actives have a fitted effect of over 55% in size
# TGFb SMAD3 inh: qHTS for Inhibitors of TGF-b | HepG2 CAGA-GFP TGF-b/SMAD3 reporter, GFP fluorescence, 18 h; TGF-beta stimulated, 500 pg/mL final | Potency, µM (titrated, usually from 46.1 µM), inactives show top-dose activity, negative = inhibition, usual class: inhibitors | 410,000 compounds, 1.2% hits | AID 588855, 2011; note: potency is the fitted concentration of half-maximal effect; % is set by controls: 0 for no effect and ±100 for the full control effect; nearly all actives have a fitted effect of over 65% in size
#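 Inhibition was scored as loss of TGF-beta-induced (500 pg/mL final, 18 hours, 37 degrees C) GFP in HEPG2 cells carrying a CAGA-GFP reporter, in DMEM with 1% FBS. Well GFP was summed per cell; Activity was normalised to unstimulated and stimulated DMSO wells, then concentration-response fitting.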
# Giardia killer: Small Molecules that selectively kill Giardia lamblia: qHTS; 340,000 compounds, 0.15% hits; activity change, % at 7.66 µM, hits read low; Giardia lamblia trophozoite viability; in the data active = activity change below about -80%; inconclusive = between about -30% and that limit;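 note: parasites exposed to compound for two days anaerobically before the ATP read; % is set by controls: 0 for no effect and ±100 for the full control effect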
#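 Media and compound were dispensed first, then trophozoites at 100 cells/well; plates sat 48 hrs at 37 deg C without oxygen before ATP luminescence reagent was added and read after 15-30 min at room temperature.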
# HepG2 viability: qHTS for Inhibitors of TGF-b: Cytotox Counterscreen | HepG2 CAGA-GFP viability, ATP luminescence, 18 h | 410,000 compounds, 0.76% hits | Potency, µM (top dose mostly 46.1 µM), inactives show top-dose activity change, negative = cytotoxicity, most hits filed as cytotoxic; note: potency is the fitted concentration of half-maximal effect
#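 HepG2 CAGA-GFP cells (1000/well, DMEM with 1% FBS) received compound, then TGF-beta at 500 pg/mL final, and were incubated 18 hours at 37 degrees C. Viability was read by CellTiter-Glo luminescence. Media-only wells were set as complete cell-killing and DMSO as no toxicity.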
# ATXN2 expr inh: Primary qHTS for Inhibitors of ATXN expression | Potency, µM (top dose mostly 57 µM), for inactives: top-dose activity change, negative = inhibition, usual class: inhibitors | HEK-293 ATXN2-luciferase reporter, luminescence, 24 h | 360,000 compounds, 0.72% hits | AID 1745845, 2022; note: potency is the fitted concentration of half-maximal effect; % is set by controls: 0 for no effect and ±100 for the full control effect; nearly all actives have a fitted effect of over 55% in size
#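 ATXN2-luciferase reporter cells (luciferase flanked by upstream and downstream ATXN2 gene portions) were treated 24 h at 37 °C with compounds at up to 57 uM. SteadyGlo luminescence gave expression; GF-AFC fluorescence gave viability.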
# ATXN viability: Viability Counterscreen for Primary qHTS for Inhibitors of ATXN expression; S2 cells (HEK-293 line with an ATXN2-luciferase reporter) viability, CellTiter-Fluor protease fluorescence, 24 h; Potency, µM (doses to about 56.7 µM), most hits filed as cytotoxic; 400,000 compounds, 0.49% hits; AID 651635, 2014; note: potency is the fitted concentration of half-maximal effect; nearly all actives have a fitted effect of over 40% in size
# Numbers without * were called inactive; i = inactive; ? = inconclusive; · = no result shown; ! = a repeat was not active. Unless noted, calls come from the whole dose curve; as a rule, active = well fitted curve in the direction sought with a large enough effect; inconclusive = small, poorly fitted or top-dose-only effect, or another doubt; inactive = no such curve, though single readings can be large; an effect the other way counts as inactive or inconclusive.
SMILES,uPA generation,TGFb SMAD3 inh,Giardia killer,HepG2 viability,ATXN2 expr inh,ATXN viability
N#Cc1cccc(S(=O)(=O)N2CCN(c3nc(-c4cccs4)nc4ccccc34)CC2)c1,·,·,17,·,·,·
NC(Cc1ccccc1)c1csc(Nc2nncc3ccccc23)n1 (stereo not drawn),·,16µM*,·,-101%,?,·
COC(=O)C(=O)Nc1cccc2cccnc12,·,13%,-1,6%,·,·
CC(C)c1ccc(S(=O)(=O)Nc2ccc(SC(F)F)cc2)cc1,11%,?,-8,-53%,-26%,?
Cc1ccc(NC(=O)NCC2CCN(Cc3cccc(Cl)c3)CC2)cc1Cl,1%,?,-10,13µM*!,?,?
COc1ccc(CCNC(=O)COc2ccc(S(=O)(=O)NC3CCCCC3)cc2Cl)cc1,?,14µM*,-22,-38%,?,·
COc1cccc(O)c1CN1CCC2(CC1)c1ccccc1[C@@H](NC(=O)c1ccsc1)[C@@H]2OC,·,·,·,·,·,i
COc1ccc(CCNc2oc(COc3ccccc3)nc2C#N)cc1,3%,-2%,5,-44%,4%,i
CC[C@H](C)Cc1cn([C@@H](CCCCN)C(=O)NCCCCCCCCCCC(=O)N2CCNCC2)nn1,-3%,19%,7,-2%,2%,i
O=S(=O)(CCSc1ccccn1)c1nc2ccccc2s1,?,8.9µM*,-6,10µM*,?,·
Cc1cnc(SCC2CCCO2)nc1C1CCCN(C(=O)C2=NNC(=O)CC2)C1 (stereo not drawn),·,·,·,·,·,i
O=C(C[n+]1ccccc1)c1ccc(I)cc1,·,4%,·,5%,·,·
Cn1c(=O)c2sccc2n2c(CCCC(=O)Nc3ccc(Oc4ccccc4)cc3)nnc12,·,13µM*,·,-38%,·,·
O=C(O)Cn1cc(/C=C/[N+](=O)[O-])c2ccccc21,1%,-22%,2,11%,-27%,?
CCCCc1oc2ccccc2c1C(=O)c1cc(I)c(OCCN(CC)CC)c(I)c1,-1%,21%,2,-35%,28µM*!,·
COc1ccc(-c2nc3ccccc3s2)cc1,3.5µM*,2%,?,-39%,·,i
COc1ccccc1Cc1c(C2CCCCC2)nc2ccc(Cl)cn12,·,?,·,18µM*,?,?
C=CCn1cc(/C=C/c2cc[n+](C)cc2)c2ccccc21,10µM*,152%,15,-62%,·,·
Cc1[nH]nc2c1C(c1ccco1)C(C#N)=C(N)O2 (stereo not drawn),0%,-10%,5,-9%,8%,i
COc1cccc(C2CNC3(CCCC(C)C3)c3[nH]c4ccccc4c32)c1OC (stereo not drawn),3%,?,18,-49%,·,11µM*
Cc1ccn2c(Nc3ccccc3C)c(-c3cccnc3)nc2c1,-5%,-9%,-22,-47%,-13%,?
Cn1cnc([N+](=O)[O-])c1NC(C)(C)C,-2%,15%,-30,4%,-5%,i
CCc1ccc(S(=O)(=O)/N=C2\C=C(Nc3ccc(O)cc3)C(=O)c3ccccc32)cc1,-3%,0.89µM*,-19,1.1µM*,3.5µM*,7.1µM*
Cc1nc(C)c(CC(=O)N2CCOc3ccc(CN4CCOCC4)cc3C2)s1,·,·,·,·,·,i
NS(=O)(=O)c1ccc(CCN2C(=O)/C(=C\c3ccc(Cl)cc3)SC2=S)cc1,?,-15%,0,1%,25µM*,·
CC(C)(C)c1nnc(NS(=O)(=O)c2ccccc2)s1,·,·,·,·,2%,i
COc1ccc2c(c1)OC(C)CN(CC(=O)NCc1cn[nH]c1-c1ccc(F)cc1)C2 (stereo not drawn),·,·,·,·,·,i
COc1ccc2cc3cc(C(=O)NCCN4CCN(c5ccccc5F)CC4)oc3nc2c1,-2%,-8%,13,-7%,?,?
